Consider eight compounds from PubChem BioAssay (NCI).

“And” between values parts separate entries of the source, which are not always exact repeats. Equal entries are not always repeated. About 83,000 compounds went through this panel and 20% of them were active in at least one assay; those are over-represented in the sample as a whole.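 Testing used 96-well plates and a 48-hour single-concentration exposure. Example: -40 means 40% of the starting cells died.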 Values without a mark were called inactive. The source made the active and inactive calls. How the source made its calls: active means growth percent below 10; inactive means the rest.

What all share (assay): NCI-60 one-dose screen, 48 h (100 = growth as untreated, 0 = no growth, -100 = all killed)
Common to all, as to details: 10 µM unless noted

The subject of assay [1] is NCI-H23 lung.
The test system of assay [2] is NCI-H226 lung.
The test system of assay [3] is NCI-H322M lung.
The test system of assay [4] is HOP-62 NSCLC.
In assay [5] the test system is NCI-H460 lung.
In assay [6] the test system is HOP-92 NSCLC.
The subject of assay [7] is NCI-H522 lung.
For assay [8], the system named is A549/ATCC NSCLC.
Assay [9] relates to 786-0 renal.
In assay [10] the test system is COLO 205 colon.
Assay [11] has as its system DU-145 prostate.
The subject of assay [12] is K-562 leukemia.
In assay [13] the test system is MALME-3M melanoma.
Assay [14] concerns MDA-MB-231 breast.
For assay [15], the system named is RXF 393 renal.
Assay [16] deals with SF-268 CNS.
For assay [17], the system named is SF-295 CNS.
Assay [18] deals with SF-539 CNS.
In assay [19] the test system is UACC-257 melanoma.
The subject of assay [20] is M14 melanoma.

For the compound `Cc1c(C)c(N)c(C)c(C)c1N`, the growth is 79.2% in [1]; 98.5% in assay [2]; 87.6% in assay [3]; 90.6% in assay [4]; 39.8% in assay [5]; 97.5% in [6]. The growth in assay [7] was 40.8%; in assay [8], 79.6%; in assay [9], 107%; in assay [10], 91.9%; in assay [11], 6.41% (active); in assay [12], 97.8%. Besides, the growth in [13] is 93.2%; in [14], 83.2%; in assay [15], 84.1%; in assay [16] it was 91.5%; in assay [17], 85.4%; in assay [18], 108%. The growth in assay [19] was 92.9%; in assay [20] it was 98.7%.

Regarding `C/C(=N/OC(=O)N(C)C)c1ccc(Cl)c(Cl)c1`, the growth is 98.2% in [1]; 102% in assay [2]; 96.1% in assay [3]; 107% in assay [4]; 107% in assay [5]; 102% in assay [6]. Further, the growth in [7] is 102%; in assay [8], 82.7%; in assay [9], 103%; in [10], 111%; in [11], 121%; in [12], 120%. Besides, the growth was 115% in [13]; 105% in [14]; 108% in assay [15]; 105% in assay [16]; 112% in assay [17]; 114% in assay [18]. The growth in assay [19] is 97.4%; in [20], 113%.

Regarding `CC(C)c1cccc(C(C)C)c1O`, the growth is 97% and 103% in [1]; 107% and 103% in assay [2]; 99.6% and 93% in assay [3]; 111% and 110% in assay [4]; 117% and 101% in assay [5]; 100% in [6]. In addition, the growth was 98% in [7]; 93.1% and 75.5% in assay [8]; 108% in assay [9]; 116% and 111% in assay [10]; 109% and 116% in [11]; 92.8% and 104% in assay [12]. For the same compound, the growth in assay [13] is 95.7% and 91.8%; in [14], 114% and 107%; in assay [15], 109%; in [16], 110% and 97.7%; in [17], 101% and 103%; in assay [18] it was 115% and 97.4%. Further, the growth in [19] was 100%; in assay [20] it was 109% and 111%.

In the case of `C[N+]1(C)CCCC1c1cccnc1` (stereo not given), the growth in assay [1] was 101%; in assay [2] it was 98.3%; in [3] it was 104%; in assay [4], 101%; in [5] it was 108%; in assay [6], 88.9%. The growth in [7] is 102%; in assay [8] it was 95.9%; in [9], 91%; in assay [10], 109%; in [11], 110%; in assay [12], 99.3%. Further, the growth is 92.1% in [13]; 109% in assay [14]; 102% in [15]; 108% in assay [16]; 100% in assay [17]; 107% in assay [18]. The results for the growth in assay [19] and in [20] were 96.9% and 97.5%, respectively.

For the compound `C/C(=C(\c1ccc(OCCN2CCOCC2)cc1)c1ccc(OC(=O)Cc2ccccc2)cc1)c1ccc(Cl)cc1`, the growth in [1] was 86%; in assay [2] it was 103%; in [3], 90.6%; in assay [4] it was 98.9%; in [5], 97.6%; in assay [6], 70%. For the same compound, the growth in [7] is 72.9%; in assay [8], 90.4%; in [9], 77.7%; in assay [10] it was 106%; in assay [11] it was 97.8%; in assay [12], 7.15% (active). Also, the growth was 104% in assay [13]; 96.8% in [14]; 89.6% in [15]; 90.1% in [16]; 98.9% in [17]; 98.2% in [18]. In addition, the growth is 87.5% in assay [19] and 85.1% in assay [20].

In the case of `Cc1nnc([S-])o1.[Au+].c1ccc([PH+](c2ccccc2)c2ccccc2)cc1`, the growth was 61.5% in [1]; 114% in assay [2]; 88.4% in assay [3]; 121% in assay [4]; 86% in assay [5]; -9.28% (active) in assay [6]. Also, the growth in assay [7] is -81.1% (active); in assay [8] it was 76.4%; in assay [9] it was 38.8%; in assay [10], 55.4%; in [11], 62.4%; in assay [12] it was 12.8%. Also, the growth in assay [13] was 48.1%; in assay [14] it was 61.4%; in assay [15], -53.8% (active); in [16] it was 43.4%; in assay [17], 92.1%; in assay [18], 67.8%. The figures for the growth in [19] and in [20] were 27.9% and 31.8%, respectively.

As for `CC1(C)S[C@H]2CC[C@H]3OC(=O)[C@@H]1N23`, the growth in [1] is 94.7%; in [2] it was 98.1%; in assay [3] it was 98.7%; in assay [4], 104%; in [5], 110%; in assay [6], 77.9%. Further, the growth in [7] is 88.9%; in assay [8] it was 96.6%; in [9], 106%; in [10], 137%; in assay [11], 116%; in [12], 111%. In addition, the growth in assay [13] is 101%; in assay [14], 121%; in [15], 103%; in [16], 113%; in assay [17], 88%; in assay [18], 104%. Further, the growth was 116% in [19] and 106% in assay [20].

With `O=C(NC(Cl)=C(Cl)Cl)P(=O)(c1ccccc1)c1ccccc1`, the growth in assay [1] was 105%; in assay [2] it was 101%; in assay [3], 108%; in assay [4], 104%; in [5], 114%; in assay [6], 97.4%. Further, the growth in assay [7] was 99.4%; in [8] it was 101%; in assay [9] it was 101%; in [10] it was 118%; in assay [11], 118%; in assay [12], 121%. The growth was 104% in assay [13]; 98.9% in assay [14]; 100% in assay [15]; 110% in assay [16]; 72.9% in assay [17]; 106% in [18]. Besides, the growth in assay [19] is 110%; in [20] it was 111%.
